Screens: PubChem BioAssay, The Scripps Research Institute Molecular Screening Center
The entries come from a sample that favours hits as a whole.
GBA activity up = glucocerebrosidase activity enhancement | 0.44% of 30,000 active | AID 784 | L444P Gaucher fibroblasts, 4-MU-glucoside fluorescence, 3 days | activation, % at 10 µM; in the data active = activation above about 65%;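 also: 0% = vehicle wells and 100% = positive control wells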
Target sequence (P04062 whole entry L483P): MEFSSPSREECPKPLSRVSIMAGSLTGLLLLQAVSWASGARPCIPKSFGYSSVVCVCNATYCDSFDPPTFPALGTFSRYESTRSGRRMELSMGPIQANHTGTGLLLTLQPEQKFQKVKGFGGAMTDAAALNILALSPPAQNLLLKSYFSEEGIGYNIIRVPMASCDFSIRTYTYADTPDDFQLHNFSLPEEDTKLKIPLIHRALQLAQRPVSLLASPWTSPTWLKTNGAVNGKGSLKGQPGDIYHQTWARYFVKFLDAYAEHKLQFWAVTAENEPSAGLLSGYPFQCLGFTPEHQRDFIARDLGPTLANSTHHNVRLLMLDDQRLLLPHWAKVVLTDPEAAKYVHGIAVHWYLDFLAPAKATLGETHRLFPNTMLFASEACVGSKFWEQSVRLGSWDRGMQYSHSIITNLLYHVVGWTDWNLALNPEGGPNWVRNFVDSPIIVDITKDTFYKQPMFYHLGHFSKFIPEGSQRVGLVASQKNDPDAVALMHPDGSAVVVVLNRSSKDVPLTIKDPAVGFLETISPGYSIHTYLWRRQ
* marks the source's active call; other numbers are inactive results.

SMILES	GBA activity up
COc1ccc2sc(N3C(=O)C4CC=C(C)CC4C3=O)nc2c1 (stereo not drawn)	8
Cc1ccc2c3c(c(SCC(=O)Nc4nonc4C)nc2c1)CCCC3	14
COc1ccc(S(=O)(=O)NCC(=O)N(CC(=O)NCC2CCCO2)c2ccccc2C)cc1 (stereo not drawn)	72*
CC(=O)c1cccc(NC(=O)N2CCCC2C(=O)Nc2ccccc2C)c1 (stereo not drawn)	-20
CCOC(=O)NC(Nc1cc(C)ccn1)(C(F)(F)F)C(F)(F)F	-33
O=C(Nc1ccccc1)c1ccc(S(=O)(=O)N2CCCC2)cc1	4
Cn1c(/C(C#N)=C(\O)c2ccc(S(=O)(=O)N3CCCCC3)cc2)nc2ccccc21	71*
CCCOCCOC(=O)C1=C(C)NC(=O)NC1c1cc(Cl)c(O)c(OC)c1 (stereo not drawn)	-8
CS(=O)(=O)N(CC(=O)NCc1ccc2c(c1)OCO2)Cc1ccccc1	-3
CC1=C(C(=O)Nc2ccccc2)C(c2ccncc2)n2nnnc2N1 (stereo not drawn)	-6
COc1cc(NC(=O)c2ccc3c(=O)n(Cc4ccco4)c(=S)[nH]c3c2)cc(OC)c1OC	17
CC(=O)c1cccc(NC(=O)N2CCCC2C(=O)NCc2ccc(C)cc2)c1 (stereo not drawn)	23
CC(=O)Nc1cccc(NC(=O)C2CCCN2C(=O)Nc2ccc(C)cc2)c1 (stereo not drawn)	80*
CCC(Sc1nc(C)cc(=O)[nH]1)C(=O)Nc1nc2c(s1)CCCC2 (stereo not drawn)	81*
N#CC1=C(N)N(c2ccc(Br)cc2)C2=C(C(=O)CCC2)C1c1cccnc1 (stereo not drawn)	1
CCC(Sc1nc(C)cc(=O)[nH]1)C(=O)Nc1nnc(C)s1 (stereo not drawn)	-21
O=C(NC1CCCC1)C1CCN(S(=O)(=O)c2cccc3cccnc23)CC1	4
Cn1c(=O)c2c(-c3ccncc3)c3c(nc2n(C)c1=O)-c1ccccc1C3=O	-21
CCCCCOC(=O)CSc1nnc(-c2ccccc2)c(=O)[nH]1	42
CC(NC(=O)CSc1ncccn1)c1ccccc1 (stereo not drawn)	-16
CCN1CCN(CCCNC(=O)C(NC(=O)C2CCC(C)CC2)C(C)C)CC1 (stereo not drawn)	12
COc1ccc(NS(=O)(=O)c2cccc3cccnc23)cc1	-19
O=C(NCCCN1CCCC1=O)c1ccc2c(=O)n(Cc3ccco3)c(=S)[nH]c2c1	115*
COc1cccc(S(=O)(=O)NCc2ccc(C(=O)NCC3CCCO3)cc2)c1 (stereo not drawn)	2
CCOC(=O)c1cc(C)n(-n2cnnc2)c1C	-42
SMILES	GBA activity up
COc1cccc(-n2c(SCC(=O)OC(C)C)nnc2-c2cccnc2)c1	-41
O=C1OCCN1CCN(CN1C(=O)CCC1=O)CN1C(=O)CCC1=O	-15
CCOc1ccccc1NC(=O)CSc1nnc(-c2ccccc2Cl)n1Cc1ccco1	5
Cc1nonc1NC(=O)OCCN1CCOC1=O	88*
CCCCn1nnnc1NCc1cccc(OC)c1OC	-6
CCC1C(=O)N=C(SCC(=O)Nc2cccc3ccccc23)NC1=O (stereo not drawn)	4
Cc1noc(/C=C/N(C)C)c1S(=O)(=O)N1CCCC(C(=O)NCc2ccccc2Cl)C1 (stereo not drawn)	8
CCOC(=O)c1ccc(NC(=O)CSc2nnc(C)n2-c2ccccc2)cc1	9
COc1ccc(S(=O)(=O)N2CCC(C(=O)Nc3cccc(Cl)c3)CC2)cc1OC	-3
CC1CCC(C(=O)NC(C(=O)NCCCN2CCOCC2)C(C)C)CC1 (stereo not drawn)	68*
Cc1ccc(C(=O)CSc2nnc(-c3cccnc3)n2N)cc1	-20
Cc1noc(C)c1CSc1ccccc1C(=O)Nc1nccs1	-4
COC(=O)c1ccc2c(=O)n(CCCN3CCCC3=O)c(=S)[nH]c2c1	-7
CCN1CCCC1CNC(=O)C(NC(=O)C1CCC(C)CC1)C(C)C (stereo not drawn)	-7
COc1ccc(/C(O)=C(\C#N)c2nc3ccccc3n2C)cc1OC	2
O=C(CN(CCc1ccccc1)C(=O)CNS(=O)(=O)c1ccccc1)NCC1CCCO1 (stereo not drawn)	-7
CCOC(=O)c1ccc(NC(=O)CSC2=NC(=O)C(CC)C(=O)N2)cc1 (stereo not drawn)	145*
CC1(C)CSC(=S)N1S(=O)(=O)c1ccccc1	-6
CC(CS(=O)(=O)c1cccc2cccnc12)N1CCCCC1 (stereo not drawn)	108*
Cc1ccc(N2CC(C(=O)NCc3ccccn3)CC2=O)cc1 (stereo not drawn)	-4
CC1=C(C(=O)Nc2cccnc2)C(c2ccccn2)n2nnnc2N1 (stereo not drawn)	27
Cc1cc(=O)[nH]c(SCC(=O)Nc2nc3c(s2)CCCC3)n1	-36
Cc1ccc(Cn2ccc(NC(=O)c3c(-c4ccccc4Cl)noc3C)n2)cc1	-3
COc1ccc(-c2c3c(=O)n(C)c(=O)n(C)c3cn2-c2cc(OC)ccc2OC)cc1	-10
CC1=C(C(=O)Nc2cccnc2)C(c2ccncc2)n2nnnc2N1 (stereo not drawn)	70*
